Laboratory results: the supplement of paper PMC8728848
The sample as a whole holds a higher share of the strongest signals than the screen did.

What was measured:
Test in all cases: glycan array binding signal (z-score within array); higher = stronger binding
Details in all cases: glycan notation: IUPAC condensed, linker removed
[1] = molecular target: Fuc(a1-2)Gal(b1-3)GlcNAc(b1-2)Man(a1-3)[Fuc(a1-2)Gal(b1-3)GlcNAc(b1-2)Man(a1-6)]Man(b1-4)GlcNAc(b1-4)GlcNAc
Outline: (§1)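 The binding signal is a Z-score computed within each array. Data were drawn from 3228 arrays in the Consortium for Functional Glycomics database, restricted to those with a known protein sequence. Scores were averaged over arrays of the same protein sequence at different concentrations or buffers, and over linkers, and negative values can be taken as non-binding.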

[2] = molecular target: Fuc(a1-2)Gal(b1-3)GlcNAc(b1-3)Gal(b1-4)Glc
Outline: as §1

[3] = molecular target: Fuc(a1-2)Gal(b1-4)GlcNAc(b1-2)Man(a1-3)[Fuc(a1-2)Gal(b1-4)GlcNAc(b1-2)Man(a1-6)]Man(b1-4)GlcNAc(b1-4)[Fuc(a1-6)]GlcNAc
Outline: as §1

[4] = molecular target: Fuc(a1-2)Gal(b1-4)GlcNAc(b1-3)[Fuc(a1-2)Gal(b1-4)GlcNAc(b1-6)]GalNAc
Outline: as §1

[5] = molecular target: Fuc(a1-2)[Gal(a1-3)]Gal(b1-4)GlcNAc
Outline: as §1

[6] = molecular target: Fuc(a1-2)[Gal(a1-3)]Gal(b1-4)GlcNAc(b1-6)GalNAc
Outline: as §1

[7] = molecular target: Fuc(a1-2)[GalNAc(a1-3)]Gal(b1-3)GlcNAc(b1-3)GalNAc
Outline: as §1

[8] = molecular target: Fuc(a1-2)[GalNAc(a1-3)]Gal(b1-4)GlcNAc(b1-3)GalNAc
Outline: as §1

[9] = molecular target: Fuc(a1-3)[Gal(b1-4)]GlcNAc(b1-3)Gal(b1-4)[Fuc(a1-3)]GlcNAc(b1-3)Gal(b1-4)[Fuc(a1-3)]GlcNAc
Outline: as §1

[10] = molecular target: Fuc(a1-3)[Gal(b1-4)]GlcNAc(b1-6)GalNAc
Outline: as §1

[11] = molecular target: Fuc(a1-3)[Gal(b1-4)]GlcNAc(b1-6)[Gal(b1-3)GlcNAc(b1-3)]Gal(b1-4)Glc
Outline: as §1

Fuc(a1-4)GlcNAc = molecular target: Fuc(a1-4)GlcNAc
Outline: as §1

[12] = molecular target: Gal(a1-3)Gal(b1-3)GlcNAc(b1-2)Man
Outline: as §1

[13] = molecular target: Gal(a1-3)Gal(b1-4)GlcNAc(b1-6)GalNAc
Outline: as §1

[14] = molecular target: Gal(b1-3)GalNAc(b1-4)Gal(b1-4)Glc
Outline: as §1

[15] = molecular target: Gal(b1-3)GlcNAc(b1-3)Gal(b1-4)GlcNAc
Outline: as §1

[16] = molecular target: Gal(b1-3)GlcNAc(b1-3)Gal(b1-4)GlcNAc(b1-6)[Gal(b1-3)GlcNAc(b1-3)]Gal(b1-4)Glc
Outline: as §1

[17] = molecular target: Gal(b1-3)GlcNAc(b1-6)[Gal(b1-3)]GalNAc
Outline: as §1

[18] = molecular target: Gal(b1-3)[Fuc(a1-4)]GlcNAc(b1-2)Man(a1-3)[Gal(b1-3)[Fuc(a1-4)]GlcNAc(b1-2)Man(a1-6)]Man(b1-4)GlcNAc(b1-4)[Fuc(a1-6)]GlcNAc
Outline: as §1

[19] = molecular target: Gal(b1-3)[Fuc(a1-4)]GlcNAc(b1-3)Gal(b1-4)[Fuc(a1-3)]GlcNAc
Outline: as §1

[20] = molecular target: Gal(b1-3)[Fuc(a1-4)]GlcNAc(b1-6)GalNAc
Outline: as §1

[21] = molecular target: Gal(b1-4)GlcNAc(b1-2)Man(a1-3)[Gal(b1-4)GlcNAc(b1-2)Man(a1-6)]Man(b1-4)GlcNAc(b1-4)[Fuc(a1-6)]GlcNAc
Outline: as §1

[22] = molecular target: Gal(b1-4)GlcNAc(b1-2)[Gal(b1-4)GlcNAc(b1-4)]Man(a1-3)[GlcNAc(b1-4)][Gal(b1-4)GlcNAc(b1-2)[Gal(b1-4)GlcNAc(b1-6)]Man(a1-6)]Man(b1-4)GlcNAc(b1-4)GlcNAc
Outline: as §1

[23] = molecular target: Gal(b1-4)GlcNAc(b1-3)Gal(b1-4)GlcNAc(b1-3)Gal(b1-4)GlcNAc(b1-2)Man(a1-3)[Gal(b1-4)GlcNAc(b1-3)Gal(b1-4)GlcNAc(b1-3)Gal(b1-4)GlcNAc(b1-2)Man(a1-6)]Man(b1-4)GlcNAc(b1-4)[Fuc(a1-6)]GlcNAc
Outline: as §1

[24] = molecular target: Gal(b1-4)GlcNAc(b1-3)Gal(b1-4)GlcNAc(b1-3)[Gal(b1-4)GlcNAc(b1-3)Gal(b1-4)GlcNAc(b1-6)]GalNAc
Outline: as §1

[25] = molecular target: Gal(b1-4)GlcNAc(b1-3)Gal(b1-4)GlcNAc(b1-6)[Gal(b1-3)]GalNAc
Outline: as §1

Gal3S(b1-3)GalNAc = molecular target: Gal3S(b1-3)GalNAc
Outline: as §1

Gal3S6S(b1-4)GlcNAc6S = molecular target: Gal3S6S(b1-4)GlcNAc6S
Outline: as §1

Gal6S(b1-3)GlcNAc = molecular target: Gal6S(b1-3)GlcNAc
Outline: as §1

Gal6S(b1-4)Glc = molecular target: Gal6S(b1-4)Glc
Outline: as §1

B1: Aap arpt (Staphylococcus epidermidis) (protein)
chain: NNEAPQMSSTLQAEEGSNAEAPQSEPTKAEEGGNAEAAQSEPTKAEEGGNAEAPQSEPTKAEEGGNAEAAQSEPTKTEEGSNVKAAQSEPTKAEEGSNAEAPQSEPTKTEEGSNAKAAQSEPTKAEEGGNAEAAQSEPTKTEEGSNAEAPQSEPTKAEEGGYAEAPQSEPTKTEEGGNAEAPNVPTIKA
glycan array binding signal (z-score) [1]: 1.6 | glycan array binding signal (z-score) [2]: 0.811 | glycan array binding signal (z-score) [3]: -0.547 | glycan array binding signal (z-score) [4]: -1.34 | glycan array binding signal (z-score) [5]: 0.036 | glycan array binding signal (z-score) [6]: -0.475 | glycan array binding signal (z-score) [7]: -0.103 | glycan array binding signal (z-score) [8]: -0.617 | glycan array binding signal (z-score) [9]: 0.278 | glycan array binding signal (z-score) [10]: 0.096 | glycan array binding signal (z-score) [11]: -0.249 | glycan array binding signal (z-score) (Fuc(a1-4)GlcNAc): 0.688 | glycan array binding signal (z-score) [12]: -0.261 | glycan array binding signal (z-score) [13]: 3.25 | glycan array binding signal (z-score) [14]: 0.305 | glycan array binding signal (z-score) [15]: -1.2 | glycan array binding signal (z-score) [16]: 0.709 | glycan array binding signal (z-score) [17]: 0.662 | glycan array binding signal (z-score) [18]: 2.23 | glycan array binding signal (z-score) [19]: -1.72 | glycan array binding signal (z-score) [20]: -0.35 | glycan array binding signal (z-score) [21]: 0.746 | glycan array binding signal (z-score) [22]: -1.6 | glycan array binding signal (z-score) [23]: 2.73 | glycan array binding signal (z-score) [24]: 2.68 | glycan array binding signal (z-score) [25]: 2.97 | glycan array binding signal (z-score) (Gal3S(b1-3)GalNAc): 0.361 | glycan array binding signal (z-score) (Gal3S6S(b1-4)GlcNAc6S): 1.02 | glycan array binding signal (z-score) (Gal6S(b1-3)GlcNAc): -1.93 | glycan array binding signal (z-score) (Gal6S(b1-4)Glc): -0.15
